# Screens from PubChem BioAssay.
# Hits are enriched below; roughly 10% of the tested compounds scored in any of these assays.
# CtBP-E1A inh – inhibitors of CtBP/E1A interaction; AlphaScreen GST-E1A/His-CtBP binding, 1536-well; hits give low values; activity change, % (no concentration beside the values); 340,000 tested, 0.49% active; in the data active means activity change below about -65%; inconclusive means mostly about -30% to -63%; further: on the % scale 0 is the no-effect control and ±100 the full control effect
#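 Homogeneous bead-based format: GST-tagged E1A captured on glutathione donor beads, His-tagged CtBP on nickel acceptor beads; compounds precede bead addition by 2 h at 37 °C.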
# G9a block – inhibitors of human histone lysine methyltransferase G9a. 350,000 tested, 8.8% active. Potency, µM (series often up to 102 µM), for the others: top-dose activity, negative = inhibition, actives largely listed as inhibitors. Q96KQ7. G9a H3K9 monomethylation, AlphaScreen, 2 h. AID 504332; further: potency means the concentration at half of the fitted maximal effect; on the % scale 0 is the no-effect control and ±100 the full control effect; nearly all actives have a fitted effect of over 75% in size
# Target sequence (Q96KQ7 913-1193 limits assumed): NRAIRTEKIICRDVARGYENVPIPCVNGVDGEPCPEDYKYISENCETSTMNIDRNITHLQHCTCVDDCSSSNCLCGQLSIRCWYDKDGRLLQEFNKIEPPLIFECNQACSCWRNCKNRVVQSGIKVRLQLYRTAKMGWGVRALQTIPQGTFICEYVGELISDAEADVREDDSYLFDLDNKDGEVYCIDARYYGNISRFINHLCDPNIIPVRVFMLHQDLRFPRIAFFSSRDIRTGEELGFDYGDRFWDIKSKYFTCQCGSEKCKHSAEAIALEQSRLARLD
#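 Enzyme 20 nM + cpd, 15 min RT; add b-H3K9 pep 500 nM / SAM 20 uM; 2 h RT; anti-H3K9me1 Ab 0.5 ug/mL + SA donor / anti-rabbit acceptor beads 20 ug/mL each, 10 min; AlphaScreen read.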
# Six1-Eya2 blk – Six1/Eya2 interaction inhibition | 360,000 tested, 0.56% active | activity change, % (no concentration beside the values) | AID 651725 | AlphaScreen GST-Six1/His-Eya2 binding, biochemical; hits give low values; in the data active means activity change below about -65%; inconclusive means mostly about -30% to -63%; further: on the % scale 0 is the no-effect control and ±100 the full control effect
#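 AlphaScreen luminescence read after one hour at 37 °C in darkness. Pin-transferred compounds met GST-Six1 and His-Eya2 protein (5X stock 250 nM/500 nM) plus glutathione donor and Ni-chelate acceptor beads (5X, 50 ug/mL).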
# JMJD2A Tudor – JMJD2A Tudor domain (human) inhibition. AlphaScreen JMJD2A-Tudor / H3K4me3 peptide binding. 390,000 tested, 4.4% active. AID 504339. Potency, µM (doses to about 114 µM), without a hit: top-dose activity change, negative = inhibition, usual class: inhibitors. O75164; further: potency means the concentration at half of the fitted maximal effect; on the % scale 0 is the no-effect control and ±100 the full control effect; nearly all actives have a fitted effect of over 50% in size
# HP1b binding inh – inhibitors of HP1-beta chromodomain binding to methylated histone tails; P83916; AlphaScreen HP1-beta / biotin-H3K9me3 peptide binding; Potency, µM (doses to about 114 µM), for the others: top-dose activity change, negative = inhibition, usual class: inhibitors; 390,000 tested, 0.56% active; AID 540317; further: potency means the concentration at half of the fitted maximal effect; nearly all actives have a fitted effect of over 70% in size
# Target sequence (P83916 whole entry, looked up): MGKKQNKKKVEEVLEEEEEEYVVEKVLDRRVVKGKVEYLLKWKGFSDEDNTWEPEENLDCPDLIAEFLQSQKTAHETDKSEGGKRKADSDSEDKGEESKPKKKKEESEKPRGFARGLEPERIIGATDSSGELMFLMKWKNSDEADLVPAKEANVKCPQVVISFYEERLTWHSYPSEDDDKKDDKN
#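 HP1-beta protein (50 nM final) preincubated 30 min at room temperature with biotinylated H3(1-18)K9me3 peptide (50 nM) in PBS pH 7.4, 0.01% Tween-20, then compound added for 30 min. AlphaScreen streptavidin donor/nickel chelate acceptor beads (10 ug/mL final), 30 min dark, luminescence read.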
# BAZ2B block – BAZ2B (human) inhibition; Q9UIF8; AlphaScreen BAZ2B-H3K14Ac peptide displacement; Potency, µM (top dose mostly 114 µM), for the others: at the highest dose activity change, negative = inhibition, hits mostly inhibitors; 360,000 tested, 4.4% active; AID 504333; further: potency means the concentration at half of the fitted maximal effect; on the % scale 0 is the no-effect control and ±100 the full control effect; nearly all actives have a fitted effect of over 60% in size
#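 Inhibition is scored as reduced AlphaScreen emission. The BAZ2B/b-H3(5-23)K14Ac complex (50 nM each) in PBS pH 7.4, 0.01% Tween-20 meets compound (up to 110 uM) for 30 min at RT before bead addition.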
# * hit, by the source's call; ? = inconclusive; . = not tested or not shown; [ ] = another dose, or the depositor's remark. Unless noted, the call rests on the fitted dose curve; in most records, active means well fitted inhibition curve with a large enough effect; inconclusive means small, poorly fitted or top-dose-only effect; inactive means no such curve, though single readings can be large or run the other way.
SMILES,CtBP-E1A inh,G9a block,Six1-Eya2 blk,JMJD2A Tudor,HP1b binding inh,BAZ2B block
CC1=NN(c2ccccc2)C(=O)C1C(=O)C(=O)Nc1ccc(F)cc1 (centres undefined),-6,35µM*,0,-22%,27%,?
CCOC(=O)c1sc(N2C(=O)C(O)=C(C(=O)c3ccc(C)o3)C2c2cccc([N+](=O)[O-])c2)nc1C (centres undefined),-7,45µM*,-8,?,6%,?
CCc1ccccc1Nc1nc(-c2cccnc2)cs1,.,.,10,-31%,-7%,?
COc1ccc(/C=C2\CCOC2=O)cc1,2,10%[0.0925 µM],1,-3%,29%,4%
O=C(CCS(=O)(=O)c1ccc(Br)cc1)NCCc1ccccc1,2,50µM*,-13,40µM*,?,?
CCCOc1ccc(Cc2nn3c(=O)/c(=C/c4ccco4)sc3nc2=O)cc1,-18,?,-25,56µM*,13%,1%
S=C(Nc1ccc(Cl)c(Cl)c1)N1CCOCC1,6,-10%[59 µM],-1,-11%,28%,8%
CCc1ccc(CN(C)CC(O)COc2cccc3ccccc23)cc1 (centres undefined),-8,22µM*,-5,2.5µM*,?,-29%
C[C@@H]1CN([C@H](C)CO)C(=O)c2cc(Br)cnc2O[C@@H]1CN(C)Cc1ccc(F)cc1,-4,.,22,.,.,.
CC(C)C(=O)Nc1cccc2nsnc12,6,-5%,1,-12%,32%,2%
COC(=O)c1ccc(C2/C(=C(/O)c3ccc(OC)cc3)C(=O)C(=O)N2Cc2ccco2)cc1 (centres undefined),9,45µM*,-4,?,22%,?
C=CCOc1ccc(CNn2cn[nH]c2=S)cc1,-4,20µM*,-2,32µM*,25%,-2%
O=C(NCCCn1ccnc1)c1cccnc1,4,7%[59 µM],5,-7%,47%,-11%
O=C(COc1coc(CN2CCCc3ccccc32)cc1=O)Nc1ccc([N+](=O)[O-])cc1,-16,11µM*,-4,-18%,8%,-9%
N#Cc1c(-c2ccccc2)nc(SCC(=O)N(c2ccccc2)c2ccccc2)[nH]c1=O,-8,?,-16,-2%,9%,-13%
COc1ccc(S(=O)(=O)c2cnc3cc(OC)c(OC)cc3c2N2CCCC(C)C2)cc1 (centres undefined),.,-12%[59 µM],.,-23%,1%,-25%
CS(=O)(=O)c1nc(S(=O)(=O)c2ccc(Cl)cc2)c(N2CCOCC2)s1,9,0%,3,?,57%,2%
COc1cccc(NC(=O)CSc2nnc(-c3ccoc3C)n2C)c1,-5,-14%,-3,5%,9%,3%
COc1ccc(/C=C2/C(=O)ON=C2C)cc1Cl,-7,16µM*,-6,-27%,-5%,-31%
CCN(CC)C(=O)Cn1c(=O)n(-c2ccc(Cl)c(Cl)c2)c(=O)c2c(C)c(C(=O)N(CC)CC)sc21,.,-2%[59 µM],.,-13%,-5%,-2%
CCS(=O)(=O)c1nc(S(=O)(=O)c2ccc(Cl)cc2)c(N2CCC(O)CC2)s1,-9,.,8,-16%,64%,-5%
CN(CC(=O)Nc1cccc(F)c1)C(=O)c1ccc(C2SCCS2)cc1,-22,31%[59 µM],6,-14%,25%,-7%
CCOC(=O)c1cnc2c(-c3ccc(F)cc3)cnn2c1C(F)(F)F,9,40%[12.7 µM],11,35µM*,26%,-33%
COc1cc(C(=O)NCc2nnc(SCC(=O)c3ccccc3)o2)cc(OC)c1OC,.,40µM*,-30,12%,28%,-10%
CCc1cccc(C)c1NC(=O)c1nc2ccccc2nc1N1CCCCC1,.,1%[59 µM],.,-10%,26%,-4%
SMILES,CtBP-E1A inh,G9a block,Six1-Eya2 blk,JMJD2A Tudor,HP1b binding inh,BAZ2B block
CCSc1nc2sc3c(c2c(=O)n1-c1ccccc1)CCN(C)C3,.,79µM*,-9,-24%,15%,-35%
CS(=O)(=O)N1N=C(c2ccco2)CC1c1ccco1 (centres undefined),.,71µM*,-13,-35%,20%,50µM*
COc1cccc(NC(=O)C(NCC2CCCCC2)c2ccccc2)c1 (centres undefined),2,3.2µM*,12,1µM*,?,?
N#Cc1ccsc1NC(=O)CCc1ccccc1,1,25µM*,-2,-14%,14%,?
Cc1nn(C)c2c1c(-c1ccccc1)cc(=O)n2Cc1c(F)cccc1Cl,.,23%[59 µM],.,10%,49%,11%
COCCN(CCOC)Cc1c(O)ccc2c1O/C(=C\c1ccco1)C2=O,-28,4.5µM*,-24,-23%,-24%,71µM*
NC(N)=N/N=C/c1cccc(Cl)c1Cl,0,18µM*,5,-17%,10%,-23%
CC(C)C[C@@H](CNCC(=O)[C@H](CC(=O)O)NC(=O)c1[nH]cnc1C(=O)N[C@H](CN)CC(C)C)NC(=O)c1nc[nH]c1C(=O)N[C@@H](C)C(=O)O,-7,.,-4,?,65%,.
O=C(/C=C/c1ccco1)N1CCN(c2ncccn2)CC1,5,?,-1,-2%,41%,-35%
COc1cc(Cl)c(C)cc1NC(=O)COC(=O)CCc1nc2ccccc2c(=O)[nH]1,-25,13µM*,-2,-12%,22%,8%
C=C1C(=O)C=C2CN(C(=O)c3ccccc3)[C@@](Cc3ccc(F)cc3)(C(=O)OC)[C@@H]12,0,8.9µM*,4,-29%,11%,-7%
CCOC(=O)CSC1=C(C#N)C(=O)NC(c2ccc(OC)cc2)S1 (centres undefined),-1,?,-3,25µM*,9%,50µM*
NC(=S)N/N=C/c1ccc(OC(=O)c2cccnc2)cc1,7,1%[59 µM],-4,8%,62%,-11%
C[N+](C)(C)CCN(Cc1ccc(Cl)cc1)c1ccccn1,2,11%[59 µM],2,-35%,23%,50µM*
CCN(CC)c1ccc(NC2CC(=O)N(CCc3ccc(OC)cc3)C2=O)cc1 (centres undefined),-18,?,?,40µM*,?,35µM*
